Measured values from PubChem BioAssay AID720518 (National Center for Advancing Translational Sciences (NCATS), 2013).
Records with an inconclusive call do not appear. Unmarked numbers belong to inactive results. Activity calls are given as the source filed them. Calls come from the whole dose curve.

test: qHTS for Inhibitors of Cell Surface uPA Generation: Wild-type Protective Antigen (WT-PrAg) Counterscreen for Cherry-picked Compounds; conditions: cells, WT protective antigen toxicity counterscreen; series mostly up to 115 µM; activity (protection): at the top concentration; for activity (protection): 0% is about no effect
Potency is the fitted concentration of half-maximal effect.

Point of comparison: `C=CCOC(=O)C1=C[C@@H](c2coc3ccccc3c2=O)C[C@@H](OCc2ccc(CO)cc2)O1`, “activity (protection)” value -1.44%. Against it:
- O=C(O)COc1ccccc1/C=N/NC(=O)CNC(=O)c1ccco1 — higher, 1.49%
- CC(C)Cn1cnc2c1c(=O)[nH]c(=O)n2Cc1ccccc1 — higher, 0.91%
- Cc1ccc2sc(NNC(=O)c3ccc4c(c3)OCCO4)nc2c1C — lower, -2.4%
- CCc1ccc(NCc2nc(-c3ccccc3)no2)cc1 — higher, 0.157%
- O=C1[C@H]2[C@@H](c3ccc(F)cc3)N3C(=O)N(c4cccc(F)c4)C(=O)[C@@]3(Cc3ccc(Cl)cc3)[C@H]2C(=O)N1C1CCCCC1 — higher, 11.7%
- Cc1cccc(CCNC(=O)Cc2ccc(NC3=NC4CS(=O)(=O)CC4S3)cc2)c1 (configuration not stated) — higher, 0.911%
- O=C(O)CCc1nn2c3ccccc3n(CC(=O)O)c2nc1=O — higher, 0.284%
- Cc1cc(C)cc(NC(=O)Cc2ccc(NC3=NC4CS(=O)(=O)CC4S3)cc2)c1 (configuration not stated) — higher, 0.0867%
- Nc1cc(=O)[nH]c(SCC(=O)Nc2cccc([N+](=O)[O-])c2)n1 — higher, -1.09%
- COc1cc(OC)cc(C(=O)NC(C(=O)Nc2ccc3c(c2)CCC3)C(C)C)c1 (configuration not stated) — higher, 0.968%
- Cc1ccc(S(=O)(=O)NNC(=O)c2ccc(F)cc2)cc1 — higher, 0.393%
- CC1(C)CC2(CC(c3ccccc3)Oc3cc(O)ccc32)NC(=S)N1 (configuration not stated) — higher, -0.912%
- O=C(NCc1ccco1)/C(=C\c1cccs1)NC(=O)c1ccccc1 — higher, -0.228%
- NC(=O)c1ccccc1NC(=O)CC12CC3CC(CC(C3)C1)C2 — higher, -1.39%

With `CCCCn1c(SCC(=O)Nc2cc(C(F)(F)F)ccc2Cl)nnc1C(CC)N(C)C` (configuration not stated) the Potency was 58.5 µM (active).
With `CN(C)c1cccc(C(=O)N(C)C2CCCN(Cc3ccccc3F)C2)c1` (configuration not stated) the Potency was 23.3 µM (active).
